Shown is part of a subset that was picked to be rich in hits.
Pf Dd2 growth: blocks in vitro growth of P. falciparum Dd2; P. falciparum Dd2 growth, SYBR Green, 72 h; Potency, µM (highest dose often 28.9 µM), for inactives: top-dose activity, negative = inhibition, most hits filed as inhibitors; actives 4.3% (n = 120,000); active = well fitted inhibition curve with a large enough effect;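 also: plate controls were DMSO vehicle for no effect and reference drug for full effect; nearly all actives have a fitted effect of over 65% in size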
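Infected erythrocytes (Dd2, 0.3% parasitemia, 2.5% hematocrit final) are added to compound in RPMI-1640/Albumax II medium, grown 72 h at 37C in low oxygen, then lysed with saponin/Triton-X containing SYBR Green and read by fluorescence.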
* marks the source's active call; other numbers are inactive results; i = inactive; [ ] = another dose, or the depositor's remark. Potency is read from the fitted curve at half-maximal effect.

SMILES	Pf Dd2 growth
O=C(CC1CCCN(c2cn[nH]c(=O)c2)C1)NCc1cccs1 (centres undefined)	50%
COC(=O)c1ccc2nc(C[C@@H]3C[C@@H](C(C)C)[C@H](CNC(=O)c4ccccc4)C=C3C)[nH]c2c1	8.9µM*
O=C(N[C@@H]1CCN(C(=O)CSc2ccccn2)C[C@H]1O)c1ccncc1	-10%
O=C1NCc2ccccc2CC12CCCN(Cc1ccnc3ccccc13)C2 (centres undefined)	-22%
CC[C@H]1CN(C(=O)c2ccnc(Cl)c2)CC[C@H]1CC(=O)NCc1ccccc1	-5%[44.1 µM]
CN1CCN(c2ncnc3c2cnn3-c2cccc(Cl)c2)CC1	i
CN1C(=O)C2(CCN(Cc3ccc(F)cc3)C2)c2ccccc21 (centres undefined)	13µM*
COc1ccc(C(=O)N2C[C@@H](Oc3ccccc3)C[C@@H]2C(=O)N2CCOCC2)cc1	-19%
CCC(C)NC(=O)Cc1csc2nc(C)c(-c3cc(C)n(-c4ccc(C)cc4)n3)c(=O)n12 (centres undefined)	i
COc1cc(OC)cc(C(=O)N2CCN(c3cc(-c4ccc(Cl)cc4)[nH]n3)CC2)c1	-14%
COc1ccc(CNC(=O)C2(C)CCCCC(=O)N2)cc1OC (centres undefined)	i
COc1ccccc1N1CCN(CCCNC(=O)c2cnn(-c3ccc(C)c(C)c3)c2C2CCN(C(=O)OC(C)(C)C)CC2)CC1	5.6µM*
CC1Oc2ccc(NS(=O)(=O)c3ccc(F)cc3)cc2CN(Cc2ccc(F)cc2)C1=O (centres undefined)	-20%
CCCNC(=O)C1N(C(C)C)C(=O)C12CCCC2 (centres undefined)	7%
COc1ccc(-c2cc3ccc(O)c(CN4CCC(C)CC4)c3oc2=O)cc1	2.2µM*
COc1ccc(NC(=O)c2ccco2)cc1NC(=O)COc1ccccc1	1%
CCOC(=O)c1cnc2c(ccc3ccccc32)c1Nc1ccccc1OC	9%
COc1cccc(-c2cc(C3CCN(C(=O)Nc4cccc(Cl)c4C)CC3)[nH]n2)c1	i
CS(=O)(=O)N1CCCN(S(=O)(=O)c2ccccc2)CCC(=O)NCC1	-19%
CC(C)c1ccc([S+](=O)([O-])c2nnn3c2nc(NCc2ccncc2)c2ccccc23)cc1	-14%
O=C(NCc1ccccc1)O[C@H]1COCCN(c2nc3ccccc3o2)C1	-13%[44.1 µM]
COc1cc2c(cc1OC)C(CNC(=O)c1cccc(F)c1)N(C(=O)Nc1ccc(C)cc1)CC2 (centres undefined)	i
O=C(Nc1cccc(-n2cccn2)c1)C1CCCN1C(=O)c1ccoc1 (centres undefined)	-11%
Cc1c(CNCCCc2ccccc2)c(C(=O)O)c(C)n1Cc1cccc(Cl)c1	8.9µM*
CC(=O)N1CC2(CCN(Cc3cccc(C(N)=O)c3)CC2)Cc2ccccc21	-17%
SMILES	Pf Dd2 growth
O=C1NCc2ccccc2CC12CCCN2Cc1cnc2ccccc2c1 (centres undefined)	8.9µM*
NCc1cccc(-c2ccccc2F)c1	11µM*
Cc1ccn2c(Nc3ccc4c(c3)OCO4)c(-c3ccc(N(C)C)cc3)nc2c1	13µM*
Cc1cn2nc(C(=O)N3CCC(NC(=O)Cc4ccccc4C)CC3)cc2c(=O)[nH]1	i
COCc1cc(=O)n(CC(=O)Nc2ccccc2)c(N2CCOCC2)n1	i
COc1ccc(-c2nn(C)c3sc(C(=O)N4CCN(c5cccc(Cl)c5)CC4)cc23)cc1OC	-16%
CC(=O)c1cccc(NC(=O)Cn2c(-c3ccc(F)cc3)nc(C)c(CCO)c2=O)c1	-29%
NC(=O)CNC(=O)C1=C[C@@H](NC(=O)Nc2ccccc2Br)[C@@H](O)[C@H](O)C1	-5%[44.1 µM]
O=C1CO[C@H]2CN(Cc3ccc4c(c3)OCO4)C[C@H]2N1Cc1ccccn1	i
COCCN1C(=O)c2ccccc2C(C(=O)Nc2cccc(C)n2)C12CCCCC2 (centres undefined)	i
c1cc(-c2ccnc(NCC3(N4CCOCC4)CCCCC3)n2)ccn1	-18%
CC(=O)N1CCC2(CC1)CN(C(=O)NC(C)C)Cc1ccccc1O2	9%
COc1cccc(-c2cccc(CN3CCCC(C)(NC(C)=O)C3)c2)c1 (centres undefined)	i
Cc1ccccc1-c1nc(-c2c(C)noc2C)cc2cc(CN(C)C)oc12	-9%[44.1 µM]
CCN(CC)C(=O)Cn1c(=O)cc(C)c2c(C)nn(C)c21	i
COCCOc1cc(C)c2c(c1C)C[C@H](C(C)C(=O)N1CCCCC1)CC2 (some centres undefined)	-7%[44.1 µM]
O=C(c1ccoc1)N1CCC(Oc2ccccc2-c2nc(C3CCOCC3)no2)C1 (centres undefined)	i
COCCn1c(COc2ccc3c(c2)ncn3C)nnc1C1CC(N)C1 (centres undefined)	-17%
Cc1ccc(C2NC(=O)N(CC(=O)Nc3ccc(Br)c(C)c3)C3=C2C(=O)OC3)cc1 (centres undefined)	i
CC(=O)Nc1ccc(Nc2nc3c(S(=O)(=O)c4cc(C)ccc4C)nnn3c3ccsc23)cc1	-24%
COc1ccc(N2CCN(CC(O)COc3ccc(C)c(C)c3)CC2)cc1 (centres undefined)	23%
C=CCN(C)C(=O)C[C@@H]1c2nc(NC(=O)c3cccs3)sc2C[C@@H]2[C@](C)(CO)[C@H](O)CC[C@]21C	11µM*
COc1ccc(C(=O)N2CCOC[C@H](Oc3ccc(C(F)(F)F)cn3)C2)cc1	5%[44.1 µM]
Cc1cccc(NC(=O)Cn2nnc(C(=O)NCc3ccco3)c2N)c1	25%

Compound activity from PubChem.
